Experimental findings from PubChem BioAssay are described below.

For experiment [1], the system named is Wnt5a (protein binding on small-molecule microarray). Put plainly: Wnt5a binders on small-molecule microarray, primary screen, biophysical, 635/667 nm fluorescence (AID 1142).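 Also: fluorescence read at 667 nm with signal to noise per printed feature.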 The note with it: 635 nm fluorescence, higher = more signal.
Experiment [2] can be described thus: cell viability in Huh7 cells, primary screen, cytotoxicity control for HCV replication inhibitor project, CellTiter-Glo luminescence, basal, 48 h (AID 1143).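 Also: Huh7 hepatoma cells carrying a hepatitis C replication reporter with no stimulus; test concentration not given here.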 The following applies: Huh7 HCV replicon, higher = more signal, called active from +8 up or from −8 down.
Experiment [3] in a line: P. aeruginosa biofilm formation inhibitors, primary screen, PAO1 strain, BacTiter-Glo luminescence, LB-PBS (AID 1144). The following applies: 12 h, higher = more signal.
Experiment [4] in a line: CREB reporter modulators without forskolin, primary screen, cell-based, PC12, CRE-LacZ reporter, unstimulated (AID 1145). The note with it: no forskolin, luminescence, 4.5 h, higher = more signal, called active from +8 up or from −8 down.
The nature of experiment [5]: CREB reporter modulators under forskolin, primary screen, cell-based, PC12, CRE-LacZ reporter, forskolin-stimulated (AID 1146).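 Also: PC12 cells with 6xCRE LacZ reporter stimulated by forskolin 10 µM; beta-galactosidase reporter signal reflecting CREB driven transcription.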 The following applies: luminescence, 4.5 h, higher = more signal, called active from +8 up or from −8 down.
For experiment [6], the target named is Streptavidin (Streptomyces avidinii) (UniProt P22629). Briefly: streptavidin binders on small-molecule microarray, primary screen, artefact control for SMM compound annotation, biophysical, 635/667 nm fluorescence (AID 1147).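 Also: signal reflects streptavidin binding to arrayed compounds as a control protein.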 The note with it: streptavidin binding, higher = more signal.
Chain of Streptavidin (Streptomyces avidinii) (P22629 whole entry, looked up): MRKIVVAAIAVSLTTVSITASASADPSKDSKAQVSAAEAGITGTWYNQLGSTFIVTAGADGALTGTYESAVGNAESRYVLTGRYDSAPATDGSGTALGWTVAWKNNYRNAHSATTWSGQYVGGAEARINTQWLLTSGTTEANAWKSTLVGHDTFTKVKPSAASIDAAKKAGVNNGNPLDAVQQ
Experiment [7] can be described thus: small-molecule binders of probe aInhba, primary screen, biochemical, small-molecule microarray, 635/667 nm fluorescence (AID 1148).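 Also: score merges 667nm spot fluorescence with signal-to-noise for antibody binding to printed compounds.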 The following applies: higher = more signal.
The target of experiment [8] is Torsin-1A (Homo sapiens) (UniProt O14656). Briefly: torsin A binders from cell lysate, primary screen, small-molecule microarray, wild-type, 635/667 nm (AID 1149). The note with it: COS7 hTOR1A-WT lysate, 635 nm fluorescence, higher = more signal.
Chain of Torsin-1A (Homo sapiens) (O14656 whole entry, looked up): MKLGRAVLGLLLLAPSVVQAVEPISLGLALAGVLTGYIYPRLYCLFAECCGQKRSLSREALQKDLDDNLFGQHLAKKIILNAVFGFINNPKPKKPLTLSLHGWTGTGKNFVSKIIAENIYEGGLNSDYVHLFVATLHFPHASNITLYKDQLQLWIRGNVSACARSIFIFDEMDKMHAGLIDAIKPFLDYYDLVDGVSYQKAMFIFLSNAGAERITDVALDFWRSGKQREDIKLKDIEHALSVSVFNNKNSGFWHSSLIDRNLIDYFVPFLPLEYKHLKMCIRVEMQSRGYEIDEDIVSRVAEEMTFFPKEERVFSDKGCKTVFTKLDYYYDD
Experiment [9] shares this target. Put plainly: small-molecule binders of mutant TOR1A in lysate, primary screen, cell lysate, small-molecule microarray, COS7 lysate, 635/667 nm fluorescence (AID 1150).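 Also: score pools 667 nm emission and signal to noise measuring lysate protein binding.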 The following applies: COS7 hTOR1A mutant lysate, 635 nm fluorescence, higher = more signal.
The test system of experiment [10] is Sonic hedgehog protein (Shh). Put plainly: small-molecule binders of Shh protein, primary screen, biochemical, small-molecule microarray, 635/667 nm fluorescence (AID 1151).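 Also: Shh protein binding to compounds spotted on small-molecule microarray slides; score combines spot fluorescence intensity with signal-to-noise across triplicate slides.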 The note with it: small-molecule microarray binding, 635 nm fluorescence; higher = more signal.
Experiment [11] in a line: E. coli DRC41 culture turbidity changes, primary screen, E. coli filamentation inducer project, strain DRC41, OD650, 48 h (AID 1152).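 Also: E. coli MC1000 strain DRC41 lacking acrAB efflux pump and sulA.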 The following applies: E. coli DRC41 (acrAB sulA), higher = more signal, called active from +8 up or from −8 down.
The nature of experiment [12]: small-molecule binders of probe aLefty1, primary screen, biochemical, small-molecule microarray, 635/667 nm fluorescence (AID 1153).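 Also: score merges spot fluorescence with signal-to-noise ratio from the scanned slide images.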 The note with it: higher = more signal.
The nature of experiment [13]: PSAC antagonists in infected red cells, primary screen, cell-based, P. falciparum Indochina, OD700, 1 h (AID 1154). The following applies: P. falciparum Indochina infected RBC osmotic lysis, higher = more signal, called active from +8 up or from −8 down.
The nature of experiment [14]: PSAC antagonists in infected red cells, primary screen, cell-based, P. falciparum Indochina, OD700, 2 h (AID 1155).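 Also: lysis reports solute entry through the parasite surface anion channel PSAC; channel blockers reduce lysis of infected cells.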 The note with it: P. falciparum Indochina infected erythrocytes, osmotic lysis OD700; higher = more signal, called active from +8 up or from −8 down.
Experiment [15] can be described thus: osmotic lysis modulators in infected erythrocytes, primary screen, PSAC antagonist project, cell-based, P. falciparum Indochina, OD700, 3 h (AID 1156). The note with it: higher = more signal, called active from +8 up or from −8 down.
A short description of experiment [16]: PSAC antagonists in infected red cells, primary screen, cell-based, P. falciparum Indochina, OD700, 18 h (AID 1157). The following applies: P. falciparum Indochina infected erythrocytes, osmotic lysis OD700, 18 h; higher = more signal, called active from +8 up or from −8 down.
Experiment [17] can be described thus: modulators of S6 phosphorylation in cells, primary screen, cell-based, A549, cytoblot, luminescence, serum-stimulated (AID 1158).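 Also: serum-stimulated A549 lung adenocarcinoma cells; signal is phosphorylated S6 detected by cytoblot immunostaining with HRP secondary.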 The following applies: A549 phospho-S6 cytoblot, 5 h, higher = more signal.
Experiment [18] concerns the target NADPH oxidase 2 (Homo sapiens) (UniProt P04839). Briefly: NOX2-dependent H2O2 signal modulators, primary screen, NOX inhibitor project, cell-based, HEK293-NOX2, PMA-stimulated, Amplex Red fluorescence (AID 1159). Also: test concentration not given here. The note with it: 45 min, higher = more signal, called active from +8 up or from −8 down.
Experiment [19] deals with NADPH oxidase 4 (Homo sapiens) (UniProt Q9NPH5). Put plainly: NOX4-dependent H2O2 signal modulators, primary screen, NOX inhibitor project, cell-based, HEK293-NOX4, tetracycline-induced, Amplex Red fluorescence (AID 1160). The note with it: 45 min, higher = more signal, called active from +8 up or from −8 down.
Chain of NADPH oxidase 4 (Homo sapiens) (Q9NPH5 whole entry, looked up): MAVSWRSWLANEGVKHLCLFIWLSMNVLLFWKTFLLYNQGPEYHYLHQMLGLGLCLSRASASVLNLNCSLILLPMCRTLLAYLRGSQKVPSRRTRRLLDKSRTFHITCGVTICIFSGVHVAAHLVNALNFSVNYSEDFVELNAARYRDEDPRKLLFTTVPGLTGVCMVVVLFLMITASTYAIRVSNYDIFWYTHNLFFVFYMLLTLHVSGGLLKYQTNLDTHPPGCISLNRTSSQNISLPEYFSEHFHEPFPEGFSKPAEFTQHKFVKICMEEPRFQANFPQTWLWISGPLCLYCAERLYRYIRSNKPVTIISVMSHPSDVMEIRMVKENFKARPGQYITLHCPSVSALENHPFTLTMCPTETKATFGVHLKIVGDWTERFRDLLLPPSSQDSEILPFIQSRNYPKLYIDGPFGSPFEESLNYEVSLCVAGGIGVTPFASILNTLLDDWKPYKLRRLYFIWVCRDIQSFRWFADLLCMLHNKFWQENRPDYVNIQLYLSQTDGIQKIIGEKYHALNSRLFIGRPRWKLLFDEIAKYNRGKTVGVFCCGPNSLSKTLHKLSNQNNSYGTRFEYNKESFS
The target of experiment [20] is NADPH oxidase 5 (Homo sapiens) (UniProt Q96PH1). Put plainly: NOX5-dependent H2O2 signal modulators, primary screen, NOX inhibitor project, cell-based, HEK293-NOX5, Amplex Red fluorescence (AID 1161). The note with it: HEK293-NOX5, ionomycin, 45 min, higher = more signal.
Chain of NADPH oxidase 5 (Homo sapiens) (Q96PH1 whole entry, looked up): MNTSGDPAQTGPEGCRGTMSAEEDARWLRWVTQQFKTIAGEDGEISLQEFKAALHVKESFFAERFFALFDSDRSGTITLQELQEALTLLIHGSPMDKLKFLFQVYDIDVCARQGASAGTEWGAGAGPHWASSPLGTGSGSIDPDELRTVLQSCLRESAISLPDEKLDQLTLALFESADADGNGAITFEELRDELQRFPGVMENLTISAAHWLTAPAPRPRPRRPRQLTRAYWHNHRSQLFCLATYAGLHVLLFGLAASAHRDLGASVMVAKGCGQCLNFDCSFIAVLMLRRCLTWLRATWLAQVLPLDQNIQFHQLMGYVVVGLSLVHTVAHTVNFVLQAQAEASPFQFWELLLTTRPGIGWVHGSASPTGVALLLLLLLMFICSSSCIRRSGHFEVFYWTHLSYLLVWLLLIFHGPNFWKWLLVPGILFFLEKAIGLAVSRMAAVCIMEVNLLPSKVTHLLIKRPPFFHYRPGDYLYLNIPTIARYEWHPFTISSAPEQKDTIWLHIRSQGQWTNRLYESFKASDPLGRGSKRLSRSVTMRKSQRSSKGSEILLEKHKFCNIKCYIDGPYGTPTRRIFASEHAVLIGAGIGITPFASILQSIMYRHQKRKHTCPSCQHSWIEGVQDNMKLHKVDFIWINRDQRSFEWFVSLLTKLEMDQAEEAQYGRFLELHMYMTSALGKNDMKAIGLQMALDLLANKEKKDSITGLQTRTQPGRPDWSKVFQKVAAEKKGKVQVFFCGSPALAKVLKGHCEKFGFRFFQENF

Structures are written as SMILES. Active and inactive are the calls of the source. Unless noted, no rule for the calls is given here.

Chain of NADPH oxidase 2 (Homo sapiens) (P04839 whole entry, looked up): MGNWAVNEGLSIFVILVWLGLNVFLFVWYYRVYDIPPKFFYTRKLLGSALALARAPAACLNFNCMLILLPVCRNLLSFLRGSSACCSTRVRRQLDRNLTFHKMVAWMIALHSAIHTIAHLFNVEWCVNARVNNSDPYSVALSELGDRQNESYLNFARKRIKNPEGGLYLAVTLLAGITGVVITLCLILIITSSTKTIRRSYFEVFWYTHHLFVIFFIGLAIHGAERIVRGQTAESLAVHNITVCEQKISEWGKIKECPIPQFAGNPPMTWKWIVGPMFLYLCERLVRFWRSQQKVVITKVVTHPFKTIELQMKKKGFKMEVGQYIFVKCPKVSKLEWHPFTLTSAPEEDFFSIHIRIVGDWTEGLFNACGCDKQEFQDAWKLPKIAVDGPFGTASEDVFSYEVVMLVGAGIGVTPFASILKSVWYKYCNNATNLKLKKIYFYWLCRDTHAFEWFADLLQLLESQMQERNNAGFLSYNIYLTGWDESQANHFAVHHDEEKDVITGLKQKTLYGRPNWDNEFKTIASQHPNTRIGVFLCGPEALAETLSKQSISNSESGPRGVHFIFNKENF

Turning to `CO[C@H]1COC(=O)[C@H](C)COC(=O)[C@@H](OCc2ccccc2)C=C[C@@H]1C`, the composite z-score in experiment [1] is -0.19; in experiment [6], -0.316; in experiment [7], -0.273; in [8], 0.489; in experiment [9], 0.214; in experiment [10], 0.307. Also, in experiment [12], the composite z-score is -0.193. Besides, the z-score in experiment [2] is -0.108 (inactive); in experiment [3] it was -0.462 (inactive); in experiment [4], -0.745 (inactive); in experiment [5], -0.786 (inactive); in [11], 0.623 (inactive); in experiment [13], 0.345 (inactive). For the same molecule, the z-score is 0.0669 (inactive) in [14]; -0.258 (inactive) in [15]; 0.0584 (inactive) in experiment [16]; 0.893 in experiment [17]; -0.596 (inactive) in [18]; 0.603 (inactive) in [19]. In experiment [20], the z-score worked out at 0.214.

Regarding `O=C1CCCC=C1C(O)c1ccc([N+](=O)[O-])cc1` (stereo not given), the composite z-score in experiment [1] was 0.042; in [6] it was 0.0753; in experiment [7] it was -0.212; in [8], 0.911; in experiment [9], 0.0183; in [10] it was -0.676. In addition, the composite z-score in experiment [12] was -0.217. Further, the z-score in [2] is 1.18 (inactive); in [3], 0.843 (inactive); in [4], -0.706 (inactive); in [5], 0.126 (inactive); in experiment [11], 0.134 (inactive); in [13], -0.487 (inactive). For the same molecule, the z-score was -0.347 (inactive) in experiment [14]; -0.324 (inactive) in [15]; -0.342 (inactive) in [16]; 0.317 in [17]; 1.42 (inactive) in experiment [18]; 0.262 (inactive) in [19]. The z-score in [20] is -0.56.

As to `CCOC(=O)[C@H](Cc1ccccc1)NC(=O)CCC1CC(OC(=O)NCCc2ccc(F)cc2)CC2(CCCC(COC(=O)NCCC(C)C)O2)O1` (stereo not given in full), the composite z-score in [1] was 0.446; in [6] it was 0.496; in experiment [7], -0.183; in experiment [8], 0.0817; in [9] it was 0.34; in [10], 1.68. The molecule further displayed a composite z-score in [12] of 0.145. Also, the z-score was 0.0118 (inactive) in experiment [2]; -0.275 (inactive) in experiment [3]; 1.09 (inactive) in experiment [4]; 0.956 (inactive) in experiment [5]; -0.15 (inactive) in experiment [11]; -1.5 (inactive) in experiment [13]. Also, the z-score is -0.302 (inactive) in experiment [14]; 0.005 (inactive) in experiment [15]; 0.0777 (inactive) in [16]; 0.429 in experiment [17]; -0.0979 (inactive) in [18]; 0.397 (inactive) in experiment [19]. The molecule also came in with a z-score in [20] of 0.7.

For the molecule `C#CCCCON=C1C[C@@H](O)[C@@H](O)[C@@H]2[C@@H]3C(=O)N(CC)C(=O)[C@@H]3CC[C@H]12`, the composite z-score in experiment [1] is 0.401; in experiment [6], 0.0761; in experiment [7], -0.0986; in experiment [8], 0.259; in experiment [9], 0.937; in experiment [10], 0.275. Also, in experiment [12], the composite z-score was -0.0035. Also, the z-score in [2] was 0.0934 (inactive); in [3], 0.203 (inactive); in [4] it was 0.252 (inactive); in [5], 0.0606 (inactive); in experiment [11], 0.135 (inactive); in [13], 0.129 (inactive). In addition, the z-score was 0.238 (inactive) in experiment [14]; -0.0312 (inactive) in [15]; 0.0581 (inactive) in experiment [16]; -0.403 in experiment [17]; -0.88 (inactive) in experiment [18]; -0.231 (inactive) in [19]. In addition, the z-score in experiment [20] was determined as 0.15.

`CCc1cc2c(nc1CC)CCN(CCC(C)=NOC(C)CN1CCCCc3nc(C)c(C)cc31)C2` (stereo not given): the composite z-score is 0.393 in experiment [1]; 0.88 in experiment [6]; 0.0713 in experiment [7]; 2.23 in [8]; 1.08 in experiment [9]; 1.58 in experiment [10]. The molecule also displayed a composite z-score in experiment [12] of 0.131. Moreover, the z-score in experiment [2] was -3.02 (inactive); in experiment [3], 0.227 (inactive); in [4], 2.08 (inactive); in experiment [5] it was 0.633 (inactive); in experiment [11] it was -1.74 (inactive); in experiment [13], 5.84 (inactive). The z-score in experiment [14] was 0.499 (inactive); in experiment [15], 1.54 (inactive); in experiment [16] it was 0.539 (inactive); in experiment [17], -0.408; in experiment [18], -3.06 (inactive); in experiment [19], -3.1 (inactive). Besides, the z-score in experiment [20] is -2.84.

In the case of `COc1ccc(COC(=O)NN=C2C[C@@H](O)[C@@H](O)[C@@H]3[C@@H]4C(=O)N([C@@H](C)c5ccccc5)C(=O)[C@@H]4CC[C@@H]23)cc1`, the composite z-score in [1] is 0.251; in experiment [6], 0.409; in experiment [7] it was 0.0111; in [8] it was 0.699; in experiment [9], 0.388; in experiment [10] it was -0.0113. Moreover, the composite z-score in [12] is -0.102. The z-score in experiment [2] was 1 (inactive); in experiment [3], -0.253 (inactive); in experiment [4] it was -0.113 (inactive); in [5], 0.0521 (inactive); in experiment [11], 0.774 (inactive); in experiment [13] it was 0.823 (inactive). Further, the z-score was -0.119 (inactive) in experiment [14]; -0.667 (inactive) in [15]; -0.0631 (inactive) in experiment [16]; -0.339 in [17]; -0.247 (inactive) in experiment [18]; 1.01 (inactive) in [19]. Further, in experiment [20], the z-score was -0.0473.

In the case of `C=CC[C@@H]1C=C[C@H](Oc2ccc(C)cc2)[C@@H](COC(=O)NCc2cccc3ccccc23)O1`, the composite z-score is 0.243 in experiment [1]; -0.142 in [6]; -0.156 in [7]; -0.0815 in experiment [8]; -0.0604 in experiment [9]; 0.701 in experiment [10]. The composite z-score in experiment [12] was -0.0501. The z-score was -2.06 (inactive) in experiment [2]; -0.607 (inactive) in experiment [3]; -0.527 (inactive) in experiment [4]; -0.868 (inactive) in experiment [5]; -0.575 (inactive) in experiment [11]; 2.39 (inactive) in experiment [13]. The z-score in [14] was 0.852 (inactive); in experiment [15] it was -0.508 (inactive); in experiment [16], 0.346 (inactive); in experiment [17], -0.783; in [18], 0.839 (inactive); in experiment [19] it was -0.187 (inactive). Also, in experiment [20], the z-score is -0.146.

As to `CCN1C(=O)[C@H]2[C@H]3[C@H](O)[C@H](O)CC(=NO[C@H](C)c4cn([C@H](CO)Cc5ccccc5)nn4)[C@@H]3CC[C@H]2C1=O`, the composite z-score is 0.217 in experiment [1]; 0.307 in [6]; -0.105 in experiment [7]; 0.265 in [8]; 0.556 in [9]; 0.742 in [10]. In experiment [12], the composite z-score was -0.323. Moreover, the z-score in experiment [2] is 0.399 (inactive); in experiment [3], 1.05 (inactive); in experiment [4], -0.385 (inactive); in [5], -0.228 (inactive); in experiment [11], -0.238 (inactive); in experiment [13] it was 0.334 (inactive). Further, the z-score in experiment [14] is 0.15 (inactive); in experiment [15], -0.0073 (inactive); in experiment [16], 0.123 (inactive); in experiment [17], -0.598; in experiment [18], 0.384 (inactive); in experiment [19], 0.293 (inactive). The z-score in [20] was -0.116.
